The values that follow come from PubChem BioAssay.

Calls of active or inactive are those of the source. Unless noted, how the calls were made is not given here.

Assay [1] relates to Wnt5a (protein binding on small-molecule microarray). The experiment in a line: Wnt5a binders on small-molecule microarray, primary screen, biophysical, 635/667 nm fluorescence (AID 1142).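 Further: fluorescence read at 667 nm with signal to noise per printed feature.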 The following applies: 635 nm fluorescence, higher = more signal.
Assay [2] is described as follows: cell viability in Huh7 cells, primary screen, cytotoxicity control for HCV replication inhibitor project, CellTiter-Glo luminescence, basal, 48 h (AID 1143).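 Further: Huh7 hepatoma cells carrying a hepatitis C replication reporter with no stimulus; test concentration not given here.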 The following applies: Huh7 HCV replicon, higher = more signal, called active from +8 up or from −8 down.
The nature of assay [3]: P. aeruginosa biofilm formation inhibitors, primary screen, PAO1 strain, BacTiter-Glo luminescence, LB-PBS (AID 1144). The conditions noted are these: 12 h, higher = more signal.
The nature of assay [4]: CREB reporter modulators without forskolin, primary screen, cell-based, PC12, CRE-LacZ reporter, unstimulated (AID 1145). The following applies: no forskolin, luminescence, 4.5 h, higher = more signal, called active from +8 up or from −8 down.
Assay [5] in a line: CREB reporter modulators under forskolin, primary screen, cell-based, PC12, CRE-LacZ reporter, forskolin-stimulated (AID 1146).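 Further: PC12 cells with 6xCRE LacZ reporter stimulated by forskolin 10 µM; beta-galactosidase reporter signal reflecting CREB driven transcription.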 The conditions noted are these: luminescence, 4.5 h, higher = more signal, called active from +8 up or from −8 down.
In assay [6] the target is Streptavidin (Streptomyces avidinii) (UniProt P22629). The experiment in a line: streptavidin binders on small-molecule microarray, primary screen, artefact control for SMM compound annotation, biophysical, 635/667 nm fluorescence (AID 1147).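 Further: signal reflects streptavidin binding to arrayed compounds as a control protein.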 The conditions noted are these: streptavidin binding, higher = more signal.
Assay [7] in a line: small-molecule binders of probe aInhba, primary screen, biochemical, small-molecule microarray, 635/667 nm fluorescence (AID 1148).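 Further: score merges 667nm spot fluorescence with signal-to-noise for antibody binding to printed compounds.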 The following applies: higher = more signal.
For assay [8], the target named is Torsin-1A (Homo sapiens) (UniProt O14656). The experiment in a line: torsin A binders from cell lysate, primary screen, small-molecule microarray, wild-type, 635/667 nm (AID 1149). The conditions noted are these: COS7 hTOR1A-WT lysate, 635 nm fluorescence, higher = more signal.
For assay [9] the target is unchanged. The assay is described as follows: small-molecule binders of mutant TOR1A in lysate, primary screen, cell lysate, small-molecule microarray, COS7 lysate, 635/667 nm fluorescence (AID 1150).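 Further: score pools 667 nm emission and signal to noise measuring lysate protein binding.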 The conditions noted are these: COS7 hTOR1A mutant lysate, 635 nm fluorescence, higher = more signal.
Assay [10] deals with Sonic hedgehog protein (Shh). The assay is described as follows: small-molecule binders of Shh protein, primary screen, biochemical, small-molecule microarray, 635/667 nm fluorescence (AID 1151).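 Further: Shh protein binding to compounds spotted on small-molecule microarray slides; score combines spot fluorescence intensity with signal-to-noise across triplicate slides.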 The conditions noted are these: small-molecule microarray binding, 635 nm fluorescence; higher = more signal.
The nature of assay [11]: E. coli DRC41 culture turbidity changes, primary screen, E. coli filamentation inducer project, strain DRC41, OD650, 48 h (AID 1152).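 Further: E. coli MC1000 strain DRC41 lacking acrAB efflux pump and sulA.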 The following applies: E. coli DRC41 (acrAB sulA), higher = more signal, called active from +8 up or from −8 down.
The nature of assay [12]: small-molecule binders of probe aLefty1, primary screen, biochemical, small-molecule microarray, 635/667 nm fluorescence (AID 1153).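 Further: score merges spot fluorescence with signal-to-noise ratio from the scanned slide images.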 The conditions noted are these: higher = more signal.
Assay [13] can be described thus: PSAC antagonists in infected red cells, primary screen, cell-based, P. falciparum Indochina, OD700, 1 h (AID 1154). The following applies: P. falciparum Indochina infected RBC osmotic lysis, higher = more signal, called active from +8 up or from −8 down.
Assay [14] is described as follows: PSAC antagonists in infected red cells, primary screen, cell-based, P. falciparum Indochina, OD700, 2 h (AID 1155).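 Further: lysis reports solute entry through the parasite surface anion channel PSAC; channel blockers reduce lysis of infected cells.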 The following applies: P. falciparum Indochina infected erythrocytes, osmotic lysis OD700; higher = more signal, called active from +8 up or from −8 down.
A short description of assay [15]: osmotic lysis modulators in infected erythrocytes, primary screen, PSAC antagonist project, cell-based, P. falciparum Indochina, OD700, 3 h (AID 1156). The conditions noted are these: higher = more signal, called active from +8 up or from −8 down.
The nature of assay [16]: PSAC antagonists in infected red cells, primary screen, cell-based, P. falciparum Indochina, OD700, 18 h (AID 1157). The conditions noted are these: P. falciparum Indochina infected erythrocytes, osmotic lysis OD700, 18 h; higher = more signal, called active from +8 up or from −8 down.
Assay [17] is described as follows: modulators of S6 phosphorylation in cells, primary screen, cell-based, A549, cytoblot, luminescence, serum-stimulated (AID 1158).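 Further: serum-stimulated A549 lung adenocarcinoma cells; signal is phosphorylated S6 detected by cytoblot immunostaining with HRP secondary.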 The following applies: A549 phospho-S6 cytoblot, 5 h, higher = more signal.
Assay [18] deals with NADPH oxidase 2 (Homo sapiens) (UniProt P04839). The assay is described as follows: NOX2-dependent H2O2 signal modulators, primary screen, NOX inhibitor project, cell-based, HEK293-NOX2, PMA-stimulated, Amplex Red fluorescence (AID 1159). Further: test concentration not given here. The conditions noted are these: 45 min, higher = more signal, called active from +8 up or from −8 down.
Assay [19] addresses NADPH oxidase 4 (Homo sapiens) (UniProt Q9NPH5). The assay is described as follows: NOX4-dependent H2O2 signal modulators, primary screen, NOX inhibitor project, cell-based, HEK293-NOX4, tetracycline-induced, Amplex Red fluorescence (AID 1160). The conditions noted are these: 45 min, higher = more signal, called active from +8 up or from −8 down.
Assay [20] addresses NADPH oxidase 5 (Homo sapiens) (UniProt Q96PH1). The experiment in a line: NOX5-dependent H2O2 signal modulators, primary screen, NOX inhibitor project, cell-based, HEK293-NOX5, Amplex Red fluorescence (AID 1161). The following applies: HEK293-NOX5, ionomycin, 45 min, higher = more signal.

Sequence of Torsin-1A (Homo sapiens) (O14656 whole entry, looked up): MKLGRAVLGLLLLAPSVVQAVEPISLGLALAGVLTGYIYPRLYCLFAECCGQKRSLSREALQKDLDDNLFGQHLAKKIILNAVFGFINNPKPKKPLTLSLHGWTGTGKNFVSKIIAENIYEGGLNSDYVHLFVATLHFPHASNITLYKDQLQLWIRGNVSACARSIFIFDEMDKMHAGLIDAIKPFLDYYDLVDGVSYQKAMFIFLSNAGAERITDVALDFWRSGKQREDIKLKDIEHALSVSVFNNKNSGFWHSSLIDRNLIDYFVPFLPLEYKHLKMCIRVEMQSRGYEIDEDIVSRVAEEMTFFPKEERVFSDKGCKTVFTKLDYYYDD
Sequence of NADPH oxidase 2 (Homo sapiens) (P04839 whole entry, looked up): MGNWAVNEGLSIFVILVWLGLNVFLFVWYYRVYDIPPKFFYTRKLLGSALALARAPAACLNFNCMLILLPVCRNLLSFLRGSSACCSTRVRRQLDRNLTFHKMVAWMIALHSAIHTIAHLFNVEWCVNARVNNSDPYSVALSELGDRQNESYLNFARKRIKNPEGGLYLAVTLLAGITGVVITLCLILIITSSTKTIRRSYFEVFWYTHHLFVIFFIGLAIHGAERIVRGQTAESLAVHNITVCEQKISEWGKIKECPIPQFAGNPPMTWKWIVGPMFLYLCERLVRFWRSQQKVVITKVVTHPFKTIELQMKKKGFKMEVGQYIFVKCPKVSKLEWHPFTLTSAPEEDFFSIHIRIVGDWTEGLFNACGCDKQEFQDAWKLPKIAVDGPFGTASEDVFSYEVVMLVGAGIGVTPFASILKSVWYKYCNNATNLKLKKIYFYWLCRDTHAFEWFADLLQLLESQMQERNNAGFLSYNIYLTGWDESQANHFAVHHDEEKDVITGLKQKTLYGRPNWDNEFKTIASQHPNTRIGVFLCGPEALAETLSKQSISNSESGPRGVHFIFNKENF
Sequence of NADPH oxidase 5 (Homo sapiens) (Q96PH1 whole entry, looked up): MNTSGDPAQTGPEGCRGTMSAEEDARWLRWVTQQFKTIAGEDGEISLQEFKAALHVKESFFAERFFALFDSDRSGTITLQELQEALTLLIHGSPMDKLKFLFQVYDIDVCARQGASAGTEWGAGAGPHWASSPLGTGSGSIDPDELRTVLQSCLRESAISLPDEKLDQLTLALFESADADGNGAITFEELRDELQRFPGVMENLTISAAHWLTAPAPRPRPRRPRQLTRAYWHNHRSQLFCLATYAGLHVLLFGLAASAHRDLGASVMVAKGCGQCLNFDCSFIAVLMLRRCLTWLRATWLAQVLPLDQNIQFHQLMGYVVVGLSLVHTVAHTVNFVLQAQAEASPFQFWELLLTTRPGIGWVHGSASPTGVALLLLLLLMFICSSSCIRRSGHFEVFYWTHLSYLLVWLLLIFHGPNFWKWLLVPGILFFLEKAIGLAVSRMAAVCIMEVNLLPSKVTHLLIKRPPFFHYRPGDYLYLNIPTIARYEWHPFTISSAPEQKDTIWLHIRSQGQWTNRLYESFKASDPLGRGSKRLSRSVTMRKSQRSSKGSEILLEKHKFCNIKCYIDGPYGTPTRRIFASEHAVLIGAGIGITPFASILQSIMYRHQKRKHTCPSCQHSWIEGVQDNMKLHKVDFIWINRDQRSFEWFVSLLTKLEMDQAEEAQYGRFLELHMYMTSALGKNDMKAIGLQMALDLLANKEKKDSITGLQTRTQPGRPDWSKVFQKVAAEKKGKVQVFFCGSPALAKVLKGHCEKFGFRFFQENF
Sequence of Streptavidin (Streptomyces avidinii) (P22629 whole entry, looked up): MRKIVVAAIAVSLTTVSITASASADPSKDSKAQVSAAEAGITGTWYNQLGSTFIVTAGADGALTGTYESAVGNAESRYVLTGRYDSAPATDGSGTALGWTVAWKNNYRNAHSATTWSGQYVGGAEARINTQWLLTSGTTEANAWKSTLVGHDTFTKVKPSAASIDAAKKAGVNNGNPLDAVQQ
Sequence of NADPH oxidase 4 (Homo sapiens) (Q9NPH5 whole entry, looked up): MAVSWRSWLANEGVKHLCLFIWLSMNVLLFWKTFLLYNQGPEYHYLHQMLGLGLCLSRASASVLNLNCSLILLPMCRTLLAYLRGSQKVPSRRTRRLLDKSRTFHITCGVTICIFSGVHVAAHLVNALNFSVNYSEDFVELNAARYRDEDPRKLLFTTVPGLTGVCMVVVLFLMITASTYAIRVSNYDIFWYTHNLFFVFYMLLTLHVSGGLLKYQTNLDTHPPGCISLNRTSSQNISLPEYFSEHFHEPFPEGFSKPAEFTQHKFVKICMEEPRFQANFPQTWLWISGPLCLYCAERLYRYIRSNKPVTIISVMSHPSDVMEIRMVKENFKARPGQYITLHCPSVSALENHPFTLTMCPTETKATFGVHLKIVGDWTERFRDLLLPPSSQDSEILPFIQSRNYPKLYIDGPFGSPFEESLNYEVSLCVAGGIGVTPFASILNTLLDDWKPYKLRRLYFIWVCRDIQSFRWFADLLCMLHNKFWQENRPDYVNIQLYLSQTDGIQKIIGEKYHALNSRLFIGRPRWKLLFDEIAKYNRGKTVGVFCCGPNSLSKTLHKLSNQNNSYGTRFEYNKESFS

In the case of `CC[C@@H]1O[Si](C(C)C)(C(C)C)c2c1cc(-c1cc(C)c(OC)c(C)c1)nc2-c1ccc(Oc2ccccc2)cc1`, the composite z-score in [1] was -0.216; in [6], -0.21; in assay [7], -0.231; with Torsin-1A (Homo sapiens) [8] it was -0.851; with Torsin-1A (Homo sapiens) [9], -0.542; in assay [10], 0.305. In assay [12], this molecule displayed a composite z-score of 0.0101. Besides, the z-score in assay [2] was 0.0485 (inactive); in [3] it was -0.523 (inactive); in assay [4], -0.491 (inactive); in [5] it was 0.316 (inactive); in assay [11], -0.109 (inactive); in [13], -0.261 (inactive). Moreover, the z-score is 0.26 (inactive) in assay [14]; 0.827 (inactive) in assay [15]; 0.311 (inactive) in [16]; 0.189 in [17]; -1.36 (inactive) in assay [18]; -0.672 (inactive) in [19]. The molecule further came in with a z-score in assay [20] of -2.04.
On to `CC(C)c1ccc(NN2C(C(O)c3ccc(F)cc3)C=CC3C(=O)N(c4ccccc4)C(=O)C32)cc1` (stereo not given), for which the composite z-score was 0.306 in assay [1]; 1.7 in assay [6]; 0.324 in assay [7]; -0.448 with Torsin-1A (Homo sapiens) [8]; 0.0626 with Torsin-1A (Homo sapiens) [9]; -0.0155 in [10]. This molecule also gave a composite z-score in [12] of 0.498. Further, the z-score is -0.953 (inactive) in [2]; -1.63 (inactive) in assay [3]; 0.812 (inactive) in [4]; 0.3 (inactive) in [5]; -0.601 (inactive) in [11]; 3.82 (inactive) in assay [13]. The z-score in assay [14] is 1.76 (inactive); in [15], 0.0964 (inactive); in assay [16], 1.44 (inactive); in [17], -1.05; in assay [18], -1.15 (inactive); in [19] it was -2.78 (inactive). In [20], this molecule came in with a z-score of -2.6.
`O=C(O)[C@@H]1C[C@@H]2C(=O)N3CCC[C@H]3C(=O)N2[C@@H]1c1ccc(O)cc1`: the composite z-score in assay [1] was determined as 0.357; in assay [6], 0.262; in assay [7], 0.0586; with Torsin-1A (Homo sapiens) [8], 0.746; with Torsin-1A (Homo sapiens) [9], 0.643; in [10] it was 1.61. This molecule also returned a composite z-score in [12] of 0.266. Moreover, the z-score was -2.79 (inactive) in [2]; 0.235 (inactive) in [3]; 0.0205 (inactive) in assay [4]; -1.18 (inactive) in [5]; 2.3 (inactive) in assay [11]; 3.69 (inactive) in [13]. Moreover, the z-score in [14] is -0.325 (inactive); in assay [15], -3.21 (inactive); in [16] it was -1.54 (inactive); in assay [17], 0.722; in [18] it was -8.21 (active); in assay [19] it was -4.92 (inactive). Besides, in assay [20], the z-score was -5.18.
Consider `C=CCNC(=O)[C@H]1[C@@H]2C(=O)O[C@@H](c3ccccc3)[C@@H](c3ccccc3)N2[C@@H](c2ccccc2OCCO)[C@]12C(=O)N(C(=O)OCCOC)c1ccc(C#CC3(O)CCCCCC3)cc12`, for which the composite z-score in [1] is 0.358; in assay [6] it was -0.139; in [7], 0.0566; in the assay with Torsin-1A (Homo sapiens) [8], 0.216; with Torsin-1A (Homo sapiens) [9] it was 0.647; in assay [10] it was 1.57. Besides, the composite z-score in [12] was determined as 0.25. Moreover, the z-score in assay [2] is -5.57 (inactive); in [3], -0.717 (inactive); in assay [4], -0.258 (inactive); in [5] it was 0.347 (inactive); in assay [11], 1.49 (inactive); in assay [13], 1.58 (inactive). The z-score in assay [14] was 0.166 (inactive); in assay [15] it was -0.236 (inactive); in assay [16], -1.57 (inactive); in [17], 2.01; in [18] it was 1.52 (inactive); in [19] it was 1.07 (inactive). Further, the z-score in assay [20] was determined as 0.729.
For the molecule `Cc1ccc(S[C@]2(C(=O)NC(C)C)CC(=O)N(Cc3cc(C(F)(F)F)cc(C(F)(F)F)c3)[C@@H]2c2ccc(CO)cc2)cc1`, the composite z-score in assay [1] is 0.0368; in [6], -1.18; in assay [7] it was -0.121; with Torsin-1A (Homo sapiens) [8], -1.86; with Torsin-1A (Homo sapiens) [9], -1.78; in assay [10], -0.621. This molecule also had a composite z-score in assay [12] of -0.0252. The z-score in assay [2] was -0.523 (inactive); in assay [3], 0.0139 (inactive); in assay [4] it was 0.0655 (inactive); in [5], 0.832 (inactive); in assay [11], -0.16 (inactive); in assay [13] it was 2.96 (inactive). The z-score is 0.812 (inactive) in [14]; 0.497 (inactive) in assay [15]; 0.672 (inactive) in assay [16]; -0.768 in assay [17]; -0.00496 (inactive) in assay [18]; -0.242 (inactive) in assay [19]. The z-score in [20] was 0.128.
